Reference: the emibetuzumab library of Makowski et al. (2022)
The list shows a part of the results. How many sequences the whole screen found active is unknown.

B1: VH:VL chains; a variant is named by its letters at X, in order (parent)
chain 1: QVQLVQSGAEVKKPGASVKVSCKASGYTFTDYXMHWVRQAPGQGLEWMGXVNPNXXXTTYNQKFEGRVTMTTDTSTSTAYMELRSLRSDDTAVYYCARXNXLDXWGQGTTVTVSS
chain 2: DIQMTQSPSSLSASVGDRVTITCSVSSSVSSIYLHWYQQKPGKAPKLLIYSTSNLASGVPSRFSGSGSGTDFTLTISSLQPEDFATYYCQVYSGYPLTFGGGTKVEIK

Variants of: B1
Assay: yeast display scFab, FACS + sequencing
Details: with MET
In short: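 Two magnetic rounds on Protein A beads coated with HGFR-Fc, followed by FACS, were used to enrich a yeast surface scFab library mutated in the heavy-chain CDRs. FACS gated the top 50% antigen-positive cells after 3 h labelling at room temperature with 1 nM HGFR-Fc and anti-Myc in PBSB plus 1% milk. Binding to the antigen was scored positive when a sequence occurred in both antigen-positive samples from deep sequencing and negative when it occurred only in the input.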
For YEKETVVA, the antigen binding call was “no binding”. In the case of YKGKSAWD, the antigen binding call is reported as “no binding”. YKGKGAWD was tested, and the antigen binding call was “binds”. YRARSAGV was tested, and the antigen binding call was “binds”. SEARSSGV was tested, and the antigen binding call was “no binding”. With SEARSAGV the antigen binding call was “no binding”. With YRARSASV the antigen binding call was “binds”. DRAGDAGV was tested, and the antigen binding call was “no binding”. For YRARSSGV, the antigen binding call was “binds”. In the case of STEGDAGA, the antigen binding call is reported as “no binding”. In the case of DATRGAGY, the antigen binding call is reported as “no binding”. With VRKGSSGD the antigen binding call was “binds”. With ARKGSSGD the antigen binding call was “no binding”. With YRKGSSGD the antigen binding call was “binds”. With YRKGDSGD the antigen binding call was “binds”. YRKGDSLD was tested, and the antigen binding call was “binds”. VEKGGSGD was tested, and the antigen binding call was “no binding”. In the case of VTGTGAAV, the antigen binding call is reported as “no binding”. With YRKGDAGD the antigen binding call was “binds”. In the case of FRGRGYVV, the antigen binding call is reported as “binds”. In the case of FRGRGYAV, the antigen binding call is reported as “binds”. In the case of FRGRGYVA, the antigen binding call is reported as “binds”. In the case of FRGRGYWV, the antigen binding call is reported as “binds”. With FAAGSYAV the antigen binding call was “no binding”. In the case of VTGEDAVV, the antigen binding call is reported as “no binding”. SEEGTAGA was tested, and the antigen binding call was “no binding”. For FAGGGDWV, the antigen binding call was “no binding”. YGGTSYSV was tested, and the antigen binding call was “no binding”. In the case of YRGRGYWV, the antigen binding call is reported as “binds”. FRGRGDWV was tested, and the antigen binding call was “binds”. In the case of VRATGYWA, the antigen binding call is reported as “no binding”. With YRGRGYWA the antigen binding call was “binds”. In the case of YRGRGYSV, the antigen binding call is reported as “binds”. With SRGRGYSV the antigen binding call was “no binding”. DRGRGDWV was tested, and the antigen binding call was “no binding”. For AKERGDGV, the antigen binding call was “no binding”. With VETEGDAV the antigen binding call was “no binding”. In the case of FKGRGAWV, the antigen binding call is reported as “binds”. With YRGRGVWV the antigen binding call was “binds”. FRGRGAWV was tested, and the antigen binding call was “binds”. With ARGRGAWV the antigen binding call was “no binding”. With FKGRGVWV the antigen binding call was “no binding”. With YGGRGDWV the antigen binding call was “no binding”. In the case of VTGGGDGA, the antigen binding call is reported as “no binding”. VEGGGSSA was tested, and the antigen binding call was “no binding”. In the case of DAGGAAAA, the antigen binding call is reported as “no binding”. With YRGGAAAA the antigen binding call was “binds”. With YRGGGSAA the antigen binding call was “binds”. With YRGGASAA the antigen binding call was “binds”. YRGRGSAF was tested, and the antigen binding call was “binds”. For VRGGGSAA, the antigen binding call was “binds”. In the case of YEGGADVA, the antigen binding call is reported as “no binding”. With DAGGAAVA the antigen binding call was “no binding”. In the case of VEGGGDAA, the antigen binding call is reported as “no binding”. For DTKAASSA, the antigen binding call was “no binding”. For SEGGSAAY, the antigen binding call was “no binding”. With DEGGTDGV the antigen binding call was “no binding”. With DEGGTAAA the antigen binding call was “no binding”. With VRGRSSAA the antigen binding call was “binds”. In the case of VREGSSAA, the antigen binding call is reported as “no binding”. With YRGRTAAA the antigen binding call was “binds”. YEERTAAA was tested, and the antigen binding call was “no binding”. With YRGGTAAA the antigen binding call was “binds”. In the case of YRAGGYGF, the antigen binding call is reported as “binds”. With YRGRGYGS the antigen binding call was “binds”. In the case of YRTRDVGF, the antigen binding call is reported as “no binding”. YRAGGVGF was tested, and the antigen binding call was “binds”. With YRGRGYVS the antigen binding call was “binds”. In the case of DKTGDDVF, the antigen binding call is reported as “no binding”. For SEKKDYSA, the antigen binding call was “no binding”. For DGGGGYWF, the antigen binding call was “no binding”. YRGRGYGF was tested, and the antigen binding call was “binds”. In the case of YRGRGYGA, the antigen binding call is reported as “binds”. YEGGGYSF was tested, and the antigen binding call was “no binding”. With DRGGGDGV the antigen binding call was “no binding”. For YTGGDDGF, the antigen binding call was “no binding”. With YRGGGYGF the antigen binding call was “no binding”. For YRGGGDGF, the antigen binding call was “binds”. In the case of SETGADVA, the antigen binding call is reported as “no binding”. With DTGRGSGV the antigen binding call was “no binding”. In the case of YTGTSSLD, the antigen binding call is reported as “no binding”. For YTGRGSLD, the antigen binding call was “binds”. For YTGRGSGV, the antigen binding call was “binds”. For FTGRGAGV, the antigen binding call was “no binding”. For VTGTGSLD, the antigen binding call was “no binding”. DRAGDDSA was tested, and the antigen binding call was “no binding”. YRARGASA was tested, and the antigen binding call was “binds”. YRAGGDSA was tested, and the antigen binding call was “binds”. In the case of YRAGGASA, the antigen binding call is reported as “binds”. With YRARSASA the antigen binding call was “binds”. With VEGTGVGD the antigen binding call was “no binding”. In the case of DAGKGAVY, the antigen binding call is reported as “no binding”. With STTGGDGV the antigen binding call was “no binding”. For FAKTDAGF chain 1 G108D, the antigen binding call was “no binding”. For SGRGNAGD, the antigen binding call was “no binding”. With FRTKGAAD the antigen binding call was “binds”. With FTAGGAAD the antigen binding call was “no binding”. YRAKGAAD was tested, and the antigen binding call was “binds”. YRTKGAAD was tested, and the antigen binding call was “binds”. With FRGEGAAD the antigen binding call was “binds”. With YATKGFGD the antigen binding call was “no binding”. With FKGEGAAD the antigen binding call was “no binding”. With ATGGGYVA the antigen binding call was “no binding”. For YRRGAAGD, the antigen binding call was “binds”. YKRGSAGD was tested, and the antigen binding call was “binds”. In the case of YTRGAASD, the antigen binding call is reported as “no binding”. In the case of YKRGAAGD, the antigen binding call is reported as “binds”. For YKRAAYGD, the antigen binding call was “no binding”. In the case of FEKGSDVA, the antigen binding call is reported as “no binding”. For VETEGDVY, the antigen binding call was “no binding”. With FTGEDDVY the antigen binding call was “no binding”. In the case of YKGGGAGS, the antigen binding call is reported as “binds”. In the case of YKGRSSSS, the antigen binding call is reported as “binds”. With DKEGGSSS the antigen binding call was “no binding”. YKGKGAGS was tested, and the antigen binding call was “binds”. For YKGKGYVD, the antigen binding call was “no binding”. In the case of YKGKGSVS, the antigen binding call is reported as “binds”. With VEGGTAGS the antigen binding call was “no binding”. DAGGGSSS was tested, and the antigen binding call was “no binding”. DEGGGAGS was tested, and the antigen binding call was “no binding”. With YEKEDYLA chain 1 G108D the antigen binding call was “no binding”. For FAKEGDGD, the antigen binding call was “no binding”. With YKGKGSGA the antigen binding call was “binds”. With YTGTGSGA the antigen binding call was “no binding”. In the case of VKAGGDGS, the antigen binding call is reported as “no binding”. With YARGGAGA the antigen binding call was “no binding”. In the case of YKGKGSSS, the antigen binding call is reported as “binds”. With YKRGGAGS the antigen binding call was “binds”. With YKGKGSGS the antigen binding call was “binds”. DTAESDLD was tested, and the antigen binding call was “no binding”. In the case of SEARSSWV, the antigen binding call is reported as “no binding”. For YKGKGAWS, the antigen binding call was “binds”. For YKGRAAGS, the antigen binding call was “binds”. VKGRADGS was tested, and the antigen binding call was “no binding”. With AKGRAAAS chain 1 D103N the antigen binding call was “no binding”. DKEGGDAV was tested, and the antigen binding call was “no binding”. FEKEGDAA was tested, and the antigen binding call was “no binding”. YRARGSGV was tested, and the antigen binding call was “binds”. In the case of YRARGYGV, the antigen binding call is reported as “binds”. With YTERGFGV the antigen binding call was “no binding”. In the case of YTARDVGV, the antigen binding call is reported as “no binding”. YRARGFGV was tested, and the antigen binding call was “binds”. YRARGVGV was tested, and the antigen binding call was “binds”. YRARGAWV was tested, and the antigen binding call was “binds”. In the case of YRARGDGV, the antigen binding call is reported as “binds”. For YAAGGDGV, the antigen binding call was “no binding”. With YRARGAGV the antigen binding call was “binds”. YRARSAWV was tested, and the antigen binding call was “binds”. YRAETDGV was tested, and the antigen binding call was “no binding”. SEEGTAGD was tested, and the antigen binding call was “no binding”. With YAKGDYSV the antigen binding call was “no binding”. For SETTDSLD, the antigen binding call was “no binding”. For ARGRGAAS, the antigen binding call was “binds”. With AGGRGDVD the antigen binding call was “no binding”. For ARGRGAAD, the antigen binding call was “binds”. For AAEGDAAD, the antigen binding call was “no binding”. In the case of SGGRTYGV, the antigen binding call is reported as “no binding”. YRGGGDWV was tested, and the antigen binding call was “binds”. YTETGDSV was tested, and the antigen binding call was “no binding”. In the case of YEGGGDWV, the antigen binding call is reported as “no binding”. In the case of YRGRGDSV, the antigen binding call is reported as “binds”. For VRGGGDWV, the antigen binding call was “no binding”. With YRGGDDSV the antigen binding call was “no binding”. With YTGGGDGV the antigen binding call was “no binding”. YRGGGDSV was tested, and the antigen binding call was “binds”. For SETKGDWA, the antigen binding call was “no binding”. For VTTKSDAV, the antigen binding call was “no binding”. With DEKGGSSA the antigen binding call was “no binding”. In the case of DTTRGAVA, the antigen binding call is reported as “no binding”. FRAGGAWY was tested, and the antigen binding call was “binds”. DRRGDAVY was tested, and the antigen binding call was “no binding”. FRRGGAWY was tested, and the antigen binding call was “binds”. YRRGDAWY was tested, and the antigen binding call was “binds”. In the case of FRKRGAWY, the antigen binding call is reported as “binds”. With YAGGGDGA the antigen binding call was “no binding”. For YRRGGAWY, the antigen binding call was “binds”. With FRRGGAGY the antigen binding call was “binds”. In the case of FRRRGAWY, the antigen binding call is reported as “binds”. FRGEAVVY was tested, and the antigen binding call was “no binding”. In the case of FRTKAAVY, the antigen binding call is reported as “no binding”. FTKGSAGY was tested, and the antigen binding call was “no binding”. For FRAGGAVY, the antigen binding call was “binds”. VAGGDDGA was tested, and the antigen binding call was “no binding”. For FGGENDGD, the antigen binding call was “no binding”. VRTRGSSS was tested, and the antigen binding call was “binds”. For VGGTSSSS, the antigen binding call was “no binding”. In the case of VRKRGSSS, the antigen binding call is reported as “binds”. In the case of DETGNVWF, the antigen binding call is reported as “no binding”. VTGEDDAA was tested, and the antigen binding call was “no binding”. In the case of DAGGADVA, the antigen binding call is reported as “no binding”. For YRAGSAAD, the antigen binding call was “binds”. In the case of YRARSALD, the antigen binding call is reported as “binds”. With YRAGDAAD the antigen binding call was “binds”. For YREGDAAD, the antigen binding call was “no binding”. In the case of YAARAALD, the antigen binding call is reported as “no binding”. In the case of YRARSAAD, the antigen binding call is reported as “binds”. In the case of DAGGGYSV, the antigen binding call is reported as “no binding”. In the case of DKEGGSSA, the antigen binding call is reported as “no binding”. In the case of DKTGNDVV, the antigen binding call is reported as “no binding”. For AATRNVGV, the antigen binding call was “no binding”. YAARAAVD was tested, and the antigen binding call was “no binding”. In the case of YRARSAVD, the antigen binding call is reported as “binds”. For VGGTSDGV, the antigen binding call was “no binding”. DKGRSAGD was tested, and the antigen binding call was “no binding”. In the case of YKGRDDVA, the antigen binding call is reported as “no binding”. With YKGRDAWD the antigen binding call was “binds”. For YKGRDALD, the antigen binding call was “binds”. YKGRDASD was tested, and the antigen binding call was “no binding”. With YKGRDAGD the antigen binding call was “binds”. For SGKKAVWV, the antigen binding call was “no binding”. In the case of VEAGDDVY, the antigen binding call is reported as “no binding”. With VTGANDWV the antigen binding call was “no binding”. With SKGRSDVV the antigen binding call was “no binding”.
